Source: PubChem BioAssay (several laboratories)
Hck Nef HTS – inhibitors of Nef-activated human Hck kinase, primary screen, biochemical, Z-Lyte FRET, 384-well, Hck-YEEI; Recombinant Hck-YEEI plus Nef, Z-Lyte FRET kinase assay; inhibition, % at 20 µM; 0.68% of 220,000 active; AID 463187, 2010;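 active means Hck-Nef kinase inhibition above about 50%, limit read from the data; inactive means inhibition below that limit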;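 further: 0% = DMSO with Hck plus Nef and 100% = Hck alone without Nef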
Mcl1 Bid PPI – Mcl-1/Bid binding inhibitors, primary screen, biochemical, TR-FRET, 1536-well; TR-FRET Mcl-1/Bid-Dy647 peptide binding; inhibition, % at 21.7 µM; 0.97% of 220,000 active;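 active means compounds that cut the binding signal by more than half at the single screening dose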;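 further: His-tagged Mcl-1 with europium anti-His antibody binding Bid BH3 peptide; 0% = Mcl-1 plus peptide wells and 100% = peptide-only wells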
Target sequence (Q07820 whole entry, looked up): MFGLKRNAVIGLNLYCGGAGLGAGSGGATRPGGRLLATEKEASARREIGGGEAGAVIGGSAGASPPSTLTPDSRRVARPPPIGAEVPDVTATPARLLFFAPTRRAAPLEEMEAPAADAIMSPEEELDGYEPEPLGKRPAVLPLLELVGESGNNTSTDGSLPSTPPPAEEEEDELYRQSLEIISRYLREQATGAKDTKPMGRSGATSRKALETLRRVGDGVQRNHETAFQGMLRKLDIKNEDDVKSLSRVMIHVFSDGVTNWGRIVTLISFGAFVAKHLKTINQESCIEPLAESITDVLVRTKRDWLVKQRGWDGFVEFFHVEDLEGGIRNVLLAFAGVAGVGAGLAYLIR
Pf gametocyte – late stage P. falciparum gametocyte viability inhibitors, primary screen, ATP luminescence, HTS; inhibition, % at 10.9 µM; P. falciparum stage V gametocytes, 24 h; 0.065% of 150,000 active;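 active means inhibition above the mean plus 3 SD of compounds within the control limits, set per campaign, cut at about 38% in these data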;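 further: 0% = DMSO wells and 100% = medium only without gametocytes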
Mcl1 Noxa PPI – Mcl-1/Noxa binding inhibitors, primary screen, biochemical, TR-FRET, 1536-well; 1.5% of 220,000 active; TR-FRET Mcl-1/Noxa peptide binding, 2 h; Induced myeloid leukemia cell differentiation protein Mcl-1 (Homo sapiens), Q07820; inhibition, % at 21.7 µM; AID 1022, 2008;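 active means compounds that cut the protein-peptide binding signal by more than 50% relative to plate controls in a single-dose test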;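 further: His-tagged Mcl-1 with rhodamine Noxa BH3 peptide and terbium anti-His antibody; 0% = Mcl-1 plus Noxa peptide wells and 100% = peptide-only wells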
14-3-3 Bad inh – inhibitors of 14-3-3 zeta/Bad binding, primary screen, biochemical, TR-FRET, bovine 14-3-3 zeta | TR-FRET 14-3-3zeta/Dy647-pBad peptide displacement, 1 h | 0.71% of 220,000 active | 14-3-3 protein zeta/delta (Bos taurus), P63103 | AID 781, 2007 | inhibition, % at 21.7 µM;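 active means inhibition above about 70%, limit read from the data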;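 further: 0% = full 14-3-3 plus peptide FRET controls and 100% = background without 14-3-3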
Bim-Mcl-1 – inhibitors of Bim peptide binding to Mcl-1, primary screen, biochemical, bead-based flow cytometry, multiplex. Induced myeloid leukemia cell differentiation protein Mcl-1 (Homo sapiens), Q07820. Bim peptide-Mcl-1 binding. inhibition, % at 10 µM. 0.1% of 190,000 active. AID 1009, 2008; in the data active means inhibition above about 40%;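 further: 0% = no compound tracer wells and 100% = peptide blocker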
* = called active by the depositor; · = no result given; [ ] = dose if it differs, or a comment. Compounds with a hit are over-represented: about 2.9% of the library has one in this group of screens.

SMILES	Hck Nef HTS	Mcl1 Bid PPI	Pf gametocyte	Mcl1 Noxa PPI	14-3-3 Bad inh	Bim-Mcl-1
Cc1cc(C)cc(NC(=O)CN(c2ccc(F)cc2)S(C)(=O)=O)c1	24	4	-3	4	0	0
CSc1nc(Cl)c(Cc2ccc(OCC(C)C)cc2)c(N2CCOCC2)n1	0	-11	10	8	0	-8
COc1cccc(/C=N/Nc2snc(SC)c2C#N)c1O	-6	35	14	72*	13	-1
C/C(=N\NC(=O)COc1ccc(C#N)cc1)c1ccccc1OC(F)F	1	-13	15	-1	9	49*
COc1cc(OC)cc(C(=O)N[C@H](C(=O)OCC(=O)NC(=O)c2cccn2C)C(C)C)c1	23	92*	1	16	-13	0
CC(=O)c1cccc(NC(=O)CN2C(=O)COc3ccc(Cl)cc32)c1	-4	-2	-14	20	11	-2
Cc1oc2c(O)c(O)ccc2c(=O)c1-c1ccccc1	48	-38	·	71*	-4	·
CCCCCCNC(=O)c1c(N)n(/N=C/c2ccco2)c2nc3ccccc3nc12	22	·	·	·	·	·
COc1ccc(N2CCN(C(=O)c3ccc(C)c(Cl)c3)CC2)cc1	2	-25	6	17	13	-4
CC1CC(NC(=O)c2cnc3n(c2=O)CCS3)CC(C)(C)C1 (centres undefined)	32	-38	·	3	-5	·
CCOc1ccc(/C=C2\SC(=S)N(NS(=O)(=O)c3ccccc3)C2=O)cc1OC	16	-10	6	19	1	·
O=C(CSc1nc2cc([N+](=O)[O-])ccc2n1-c1ccccc1)NCc1ccc2c(c1)OCO2	0	3	7	58*	-2	4
CC(C)CCN(CCC(C)C)CC(O)Cn1c2ccccc2c(=O)c2ccccc21 (centres undefined)	117*	-10	-20	26	-5	·
C=CCC1(CC=C)CCCN1C(=O)CC1C(=O)NCCN1Cc1cc(OC)cc(OC)c1 (centres undefined)	5	-10	-14	2	-4	-4
CC(C)c1ccc(/C=N/NC(=O)c2cc(-c3cccc([N+](=O)[O-])c3)n[nH]2)cc1	3	43	-26	22	2	·
CCOC(=O)c1cc(=O)n2[nH]c(-c3ccc(C)cc3)cc2n1	5	-21	·	28	20	-3
CN(C)S(=O)(=O)c1cccc(NC(=O)COC(=O)c2cc3ccccc3oc2=O)c1	0	80*	5	24	26	·
Cc1ccc(S(=O)(=O)NCCCCCC(=O)Nc2ccccc2C)cc1	3	-28	15	12	4	-2
Cc1onc(-c2ccccc2)c1C(=O)NC(=S)Nc1sc2c(c1C#N)CCCC2	-3	7	10	44	-6	-4
Cc1ccc(CNc2ncnc3cc(Cl)ccc23)o1	-14	-27	-5	-3	22	-2
S=C(NNc1ccnc2cc(Cl)ccc12)Nc1ccc(Cl)cc1Cl	26	62*	-12	85*	92*	·
Oc1ccc(/C=N/n2cc(-c3ccccc3)[nH]c2=S)cc1	24	-41	·	73*	-6	-9
O=C(/C=C/c1cccc([N+](=O)[O-])c1)NCC1CCCO1 (centres undefined)	-1	-22	·	0	·	0
O=C(Nc1ccc(N2CCOCC2)cc1)Nc1ccc(Cl)c(Cl)c1	1	-21	·	82*	-11	-131
Nc1c(C(=O)NCc2ccco2)c2nc3ccccc3nc2n1CCc1ccccc1	44	26	·	50	2	6
Cc1ccc(C(=O)Nc2ccccc2SCC2CSc3nc4ccccc4c(=O)n32)cc1 (centres undefined)	-1	53*	11	6	-3	-1
O=C(CCSc1ccc(Cl)cc1)c1cccs1	0	-6	·	57*	5	-6
CCOC(=O)N1CCC(n2c(SCC(=O)c3ccccc3)nc3ccsc3c2=O)CC1	5	65*	-10	-203	15	0
Fc1ccc(Nc2nc(-c3ccncc3)cs2)cc1	21	-10	38	51*	-7	-2
CCOC(=O)CCSc1n[nH]c(=S)s1	-108	-25	18	16	3	·
